Unmarked numbers belong to inactive results. For some of these results: Measured potencies and affinities stand elsewhere. The source made the active and inactive calls. Unless noted, how the calls were made is not given here.

Here are results for 20 molecules from PubChem BioAssay.

The nature of assay [1]: antimalarial activity against Dd2 strain (AID 2302;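 active means growth inhibition above 50% at the single 2 µM test dose, taken to imply half-maximal potency below 2 µM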;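 further: 0% = DMSO untreated growth and 100% = chloroquine plus artemisinin killed control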). Conditions: P. falciparum Dd2 in RBCs, LDH growth readout, 72 h; at 2 µM; hits give high values.
Assay [2] can be described thus: human hepatoma cell viability loss – ATP luminescence, cytotoxicity control for P. falciparum antimalarial project, primary screen (AID 2303;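 active means inhibition above 50%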;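 further: 0% = DMSO wells and 100% = digitonin-killed cells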). Conditions: HepG2 viability, 24-48 h, at 10 µM, hits give high values.
The target of assay [3] is L-lactate dehydrogenase (Plasmodium falciparum (isolate CDC / Honduras)) (UniProt Q27743). Description: PfLDH activity inhibition – cell lysate, 3D7 strain, counter-screen for P. falciparum growth inhibition project (AID 2304).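 Further: 0% = vehicle and 100% = reference inhibitor.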 Conditions: P. falciparum 3D7 crude extract, LDH APAD/NBT absorbance; at 2 µM; hits give high values.
Sequence of L-lactate dehydrogenase (Plasmodium falciparum (isolate CDC / Honduras)) (Q27743 whole entry, looked up): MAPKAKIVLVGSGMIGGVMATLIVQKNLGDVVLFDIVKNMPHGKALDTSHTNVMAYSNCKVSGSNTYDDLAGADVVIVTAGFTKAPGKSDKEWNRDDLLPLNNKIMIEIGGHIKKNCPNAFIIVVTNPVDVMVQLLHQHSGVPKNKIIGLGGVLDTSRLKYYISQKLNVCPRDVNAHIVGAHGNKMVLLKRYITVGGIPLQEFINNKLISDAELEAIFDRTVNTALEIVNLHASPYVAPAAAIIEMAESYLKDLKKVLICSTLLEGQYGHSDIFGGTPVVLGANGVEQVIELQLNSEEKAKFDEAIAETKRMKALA
Assay [4] can be described thus: inhibition of 3D7 malaria parasite growth – strain 3D7 (AID 2306).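 Further: 0% = DMSO wells and 100% = chloroquine plus artemisinin control wells.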 Conditions: P. falciparum 3D7 erythrocytic growth, LDH absorbance, 72 h; at 2 µM; hits give high values.
In assay [5] the target is Calcium-dependent protein kinase 1 (Plasmodium falciparum (isolate 3D7)) (UniProt P62344). Description: PfCDPK1 kinase inhibitors, biochemical, TCAMS library (AID 1159585; cut-off not given, nearly all actives have IC50 up to about 0.98 µM;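 further: inhibitors leave more ATP so luminescence rises with inhibition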). Conditions: recombinant PfCDPK1, Kinase-Glo ATP depletion luminescence.
Sequence of Calcium-dependent protein kinase 1 (Plasmodium falciparum (isolate 3D7)) (P62344 whole entry, looked up): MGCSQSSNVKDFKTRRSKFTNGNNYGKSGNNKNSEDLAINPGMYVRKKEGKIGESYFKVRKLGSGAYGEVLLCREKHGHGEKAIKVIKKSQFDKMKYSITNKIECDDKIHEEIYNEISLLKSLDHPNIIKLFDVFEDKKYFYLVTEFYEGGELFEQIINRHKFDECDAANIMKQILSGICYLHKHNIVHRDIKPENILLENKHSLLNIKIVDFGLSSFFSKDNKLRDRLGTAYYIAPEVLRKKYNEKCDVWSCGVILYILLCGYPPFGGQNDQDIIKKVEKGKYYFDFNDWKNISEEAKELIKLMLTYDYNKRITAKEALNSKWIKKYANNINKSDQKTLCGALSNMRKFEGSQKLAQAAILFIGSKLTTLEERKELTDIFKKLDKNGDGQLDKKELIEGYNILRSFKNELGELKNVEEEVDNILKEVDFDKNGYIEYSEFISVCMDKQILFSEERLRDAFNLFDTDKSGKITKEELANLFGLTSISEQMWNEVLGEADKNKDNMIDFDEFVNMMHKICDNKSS
Assay [6] deals with Plasmodium falciparum protein kinase 6 (PK6, PF3D7_1337100) (UniProt Q8IDW1). The assay can be described thus: PfPK6 kinase inhibitors, biochemical, TCAMS library (AID 1159586). Conditions: recombinant PfPK6, Kinase-Glo ATP depletion luminescence.
Sequence of Plasmodium falciparum protein kinase 6 (PK6, PF3D7_1337100) (Q8IDW1 1-305): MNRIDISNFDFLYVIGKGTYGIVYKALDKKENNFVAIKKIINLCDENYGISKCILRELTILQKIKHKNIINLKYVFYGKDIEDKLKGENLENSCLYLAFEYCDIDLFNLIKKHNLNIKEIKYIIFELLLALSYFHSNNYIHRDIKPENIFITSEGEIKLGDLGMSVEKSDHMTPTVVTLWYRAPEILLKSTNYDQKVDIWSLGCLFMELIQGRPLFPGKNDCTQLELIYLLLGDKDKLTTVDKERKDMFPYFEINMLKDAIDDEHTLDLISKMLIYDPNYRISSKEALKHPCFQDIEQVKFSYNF
Assay [7] concerns the target Protein kinase 7 (PK7), Plasmodium falciparum 3D7 (PF3D7_0213400) (UniProt Q7YTF7). The assay can be described thus: inhibition of Plasmodium PK7 catalytic activity – biochemical, TCAMS antimalarial set, Kinase-Glo luminescence (AID 1159587). Conditions: recombinant PfPK7, Kinase-Glo ATP depletion luminescence.
Assay [8] has as its target Calcium-dependent protein kinase 4 (Plasmodium falciparum (isolate 3D7)) (UniProt Q8IBS5). The assay can be described thus: PfCDPK4 kinase inhibitors, biochemical, TCAMS library (AID 1159588; cut-off not given, nearly all actives have IC50 up to about 0.91 µM). Conditions: recombinant PfCDPK4, Kinase-Glo ATP depletion luminescence.

Sequence of Protein kinase 7 (PK7), Plasmodium falciparum 3D7 (PF3D7_0213400) (Q7YTF7 1-343): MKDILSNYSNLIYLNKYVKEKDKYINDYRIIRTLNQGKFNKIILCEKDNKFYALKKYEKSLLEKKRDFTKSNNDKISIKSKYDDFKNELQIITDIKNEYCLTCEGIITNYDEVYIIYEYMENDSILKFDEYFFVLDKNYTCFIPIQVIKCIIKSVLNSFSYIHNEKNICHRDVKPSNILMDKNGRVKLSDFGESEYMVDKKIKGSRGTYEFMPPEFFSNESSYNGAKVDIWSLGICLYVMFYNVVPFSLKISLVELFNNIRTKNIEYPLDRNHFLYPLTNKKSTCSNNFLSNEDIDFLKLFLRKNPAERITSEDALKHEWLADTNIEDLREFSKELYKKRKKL
Sequence of Calcium-dependent protein kinase 4 (Plasmodium falciparum (isolate 3D7)) (Q8IBS5 whole entry, looked up): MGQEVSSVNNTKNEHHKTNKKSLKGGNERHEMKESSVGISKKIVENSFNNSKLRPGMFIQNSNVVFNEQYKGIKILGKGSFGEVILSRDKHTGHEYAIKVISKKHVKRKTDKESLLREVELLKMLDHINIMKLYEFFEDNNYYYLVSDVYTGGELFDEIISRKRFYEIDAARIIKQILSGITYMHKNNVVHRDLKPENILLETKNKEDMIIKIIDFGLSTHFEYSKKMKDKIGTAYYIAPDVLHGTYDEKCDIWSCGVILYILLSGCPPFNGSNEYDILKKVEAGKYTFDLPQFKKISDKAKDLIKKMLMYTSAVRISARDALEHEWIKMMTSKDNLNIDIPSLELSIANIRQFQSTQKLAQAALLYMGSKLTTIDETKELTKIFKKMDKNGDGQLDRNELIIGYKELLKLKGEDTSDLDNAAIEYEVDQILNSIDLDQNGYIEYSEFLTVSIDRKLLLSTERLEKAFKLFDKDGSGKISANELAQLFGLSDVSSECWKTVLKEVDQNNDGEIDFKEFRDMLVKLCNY

Consider `c1ncc(CCNc2nc(Nc3ccc4c(c3)OCO4)nc(NC3CCCC3)n2)[nH]1`, for which the values for the growth inhibition in assay [1] and in assay [4] were -3% and 80% (active), respectively. For the same molecule, the values for the inhibition in assay [2] and in assay [3] were -1% and -2%, respectively. The outcome in assay [5], in assay [6], in assay [7] and in assay [8] was inactive.
For `O=C(Nc1ccc(S(=O)(=O)N2CCCCC2)cc1)c1cc(-c2ccccc2O)n[nH]1`, the figures for the growth inhibition in assay [1] and in assay [4] were 81% (active) and 94% (active), respectively. Moreover, the inhibition was 13% in assay [2] and -2% in assay [3]. Also, the result in assay [5], in assay [6], in assay [7] and in assay [8] was inactive.
On to `Cc1cc(F)ccc1Oc1nc(Nc2ccc(N3CCOCC3)c(F)c2)nc2c1S(=O)(=O)CCC2`, for which the growth inhibition in assay [1] is 98% (active); in assay [4], 96% (active). Besides, the inhibition in assay [2] is 10%; in assay [3] it was 0%. For the same molecule, the result in assay [5], in assay [6], in assay [7] and in assay [8] was inactive.
For the molecule `CCCCCCCC1CC(CC(=O)Nc2ccnc3ccc(OC)cc23)CN1` (stereo not given), the growth inhibition was 58% (active) in assay [1] and 90% (active) in assay [4]. In addition, the inhibition was 22% in assay [2] and -2% in assay [3]. The outcome in assay [5], in assay [6], in assay [7] and in assay [8] was inactive.
For `Cc1cc(C)c(C(=O)Nc2n[nH]c3nnc(-c4cccc(F)c4F)cc23)c(C)c1`, the figures for the growth inhibition in assay [1] and in assay [4] were -4% and 90% (active), respectively. Further, the inhibition in assay [2] was -2%; in assay [3], -4%. The outcome in assay [5], in assay [6], in assay [7] and in assay [8] was inactive.
As to `COc1ccc2nccc([C@@H](O)CN3CCC(NCCOc4cc(C(F)(F)F)ccc4F)CC3)c2c1`, the growth inhibition in assay [1] is 83% (active); in assay [4] it was 100% (active). The inhibition was 13% in assay [2] and 2% in assay [3]. The result in assay [5], in assay [6], in assay [7] and in assay [8] was inactive.
As for `O=C(NC1CCN(CCN2CCC(c3ccccc3C(F)(F)F)CC2)CC1)c1ccc(-c2ccc(Cl)cc2)cc1`, the growth inhibition in assay [1] was 68% (active); in assay [4], 101% (active). In addition, the inhibition is 39% in assay [2] and 4% in assay [3]. Besides, the result in assay [5], in assay [6], in assay [7] and in assay [8] was inactive.
With `Cc1cc(NC(=O)c2ccco2)ccc1OC1CCN(Cc2ccc(C#N)cc2)CC1`, the growth inhibition in assay [1] is 89% (active); in assay [4], 92% (active). In addition, the inhibition in assay [2] is 2%; in assay [3] it was -1%. For the same molecule, the result in assay [5], in assay [6], in assay [7] and in assay [8] was inactive.
As to `O=C(NCc1cccc(C(F)(F)F)c1)c1ccc(-c2nc3cc(F)c(F)cc3[nH]2)cc1`, the growth inhibition is 7% in assay [1] and 97% (active) in assay [4]. In addition, the results for the inhibition in assay [2] and in assay [3] were -1% and 4%, respectively. The outcome in assay [5], in assay [6], in assay [7] and in assay [8] was inactive.
Take `CCOc1ccccc1CNc1nccc(NCCc2cn(C)c3ccccc23)n1`: the growth inhibition is 62% (active) in assay [1] and 98% (active) in assay [4]. Also, the inhibition is 27% in assay [2] and -4% in assay [3]. In addition, the outcome in assay [5], in assay [6], in assay [7] and in assay [8] was inactive.
`Cc1ccc(-c2cccc3c(NC(=O)Nc4ccc5nccc(N6CCN(C)CC6)c5c4)cccc23)cn1`: the growth inhibition in assay [1] was 89% (active); in assay [4], 90% (active). For the same molecule, the inhibition in assay [2] was 6%; in assay [3], -7%. For the same molecule, the outcome in assay [5], in assay [6], in assay [7] and in assay [8] was inactive.
In the case of `CC(CN1CCN(C)CC1)C(=O)Nc1ccc(-c2cccc(-c3nc4ccc(C(F)(F)F)cc4[nH]3)c2)cc1` (stereo not given), the growth inhibition in assay [1] was 96% (active); in assay [4] it was 99% (active). Moreover, the inhibition in assay [2] was 16%; in assay [3], -6%. Also, the outcome in assay [5], in assay [6], in assay [7] and in assay [8] was inactive.
Regarding `O=C(NC1CCN(Cc2ccccc2)CC1)c1cc(-c2ccncc2)c(-c2ccc(Cl)c(O)c2)o1`, the growth inhibition is 86% (active) in assay [1] and 100% (active) in assay [4]. The inhibition was 9% in assay [2] and 1% in assay [3]. For the same molecule, the outcome in assay [5], in assay [6], in assay [7] and in assay [8] was inactive.
Take `Nc1c2c(nc3ccc(C(=O)Nc4cc(I)c(O)c(I)c4)cc13)CCCC2`: the growth inhibition in assay [1] was 64% (active); in assay [4], 96% (active). For the same molecule, the inhibition is 14% in assay [2] and 0% in assay [3]. The outcome in assay [5], in assay [6], in assay [7] and in assay [8] was inactive.
As for `CN(C)CC(=O)Nc1ccc(Nc2nccc(NCC(O)c3ccccc3)n2)cc1` (stereo not given), the growth inhibition in assay [1] is 2%; in assay [4], 95% (active). Moreover, the inhibition in assay [2] was -2%; in assay [3], -4%. In addition, the outcome in assay [5], in assay [6], in assay [7] and in assay [8] was inactive.
As for `COc1ccc2ncc(F)c([C@@H](O)CN3CCC(NCc4ccc5c(c4)NCCS5)CC3)c2n1`, the growth inhibition is 69% (active) in assay [1] and 99% (active) in assay [4]. Besides, the results for the inhibition in assay [2] and in assay [3] were 77% (active) and -3%, respectively. Moreover, the outcome in assay [5], in assay [6], in assay [7] and in assay [8] was inactive.
Regarding `O=C(NC1CCC(CCN2CCc3ccc(-c4cnccn4)cc3CC2)CC1)c1cccc(-n2cccn2)c1` (stereo not given), the growth inhibition in assay [1] is 1%; in assay [4] it was 93% (active). For the same molecule, the inhibition in assay [2] was 23%; in assay [3], -3%. Further, the outcome in assay [5], in assay [6], in assay [7] and in assay [8] was inactive.
Turning to `O=C(Cc1cccnc1)Nc1cccc(-c2cccc(-c3nc4ccc(C(F)(F)F)cc4[nH]3)c2)c1`, the values for the growth inhibition in assay [1] and in assay [4] were 38% and 99% (active), respectively. The inhibition in assay [2] was 42%; in assay [3], -7%. Moreover, the result in assay [5], in assay [6], in assay [7] and in assay [8] was inactive.
Take `O=[N+]([O-])c1cccc(NC(=S)N2CCCN(Cc3ccc(Cl)cc3Cl)CC2)c1`: the growth inhibition in assay [1] is 50% (active); in assay [4], 94% (active). The inhibition is 3% in assay [2] and 4% in assay [3]. Moreover, the outcome in assay [5], in assay [6], in assay [7] and in assay [8] was inactive.
Turning to `N#CC1(CCCNCCc2ccc(O)cc2)CCCc2c(O)cccc21` (stereo not given), the results for the growth inhibition in assay [1] and in assay [4] were 3% and 95% (active), respectively. The inhibition is -2% in assay [2] and -5% in assay [3]. Further, the result in assay [5], in assay [6], in assay [7] and in assay [8] was inactive.
